Bioassay records deposited in PubChem BioAssay by several laboratories.
GSIS activator – GLuc luminescence reporter in INS-1E cells, primary screen for activators of glucose-dependent secretion of insulin. INS-1E GLuc reporter insulin secretion, 2-3 h. activation, % at 16.6 µM. 370,000 compounds, 0.61% hits;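 active = lowest replicate activation of at least 40%, so every replicate reaches that level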
Bfl-1 A1 inh – inhibitors of the anti-apoptotic protein A1, read as caspase activation; 330,000 compounds, 0.066% hits; caspase activation, % (test concentration not listed); MEF A1-2A-BIM cells, Caspase-Glo 3/7 luminescence, 3 h; percent of clofoctol response, vehicle zero; AID 2462;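 active = over half of replicate activation scores above 10%, or exactly half above 10 with the replicate mean above 10; inconclusive = replicate mean below 10 yet half the replicates above 10; inactive = over half of replicates below 10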
Vif imaging – inhibitors of HIV Vif; HEK293T cells, Vif self-association by quenched fluorescence, imaging, 24 h; inhibition, % at 7.49 µM; 340,000 compounds, 0.35% hits; in the data active = inhibition above about 50%, passing the limit was not always enough; inconclusive = no clear call, values can overlap the other calls; inactive = below about 31%
dFosB act – activators of mouse delta FosB homodimer; P13346; purified delta FosB, TAMRA-CDK5 oligo fluorescence polarization; percent of positive-control signal above neutral wells; activation, % at 25 µM; 340,000 compounds, 0.99% hits; AID 493131;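 active = mean activation above about 17%, with every replicate also reaching it, limit read from the data, passing the limit was not always enough; inconclusive = only one of the two conditions met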
Neddylation inh – cullin neddylation inhibition. TR-FRET cullin neddylation, biochemical. inhibition, % at 25 µM. 360,000 compounds, 0.58% hits; in the data active = inhibition above about 36%
Target sequence (P61081 whole entry, looked up): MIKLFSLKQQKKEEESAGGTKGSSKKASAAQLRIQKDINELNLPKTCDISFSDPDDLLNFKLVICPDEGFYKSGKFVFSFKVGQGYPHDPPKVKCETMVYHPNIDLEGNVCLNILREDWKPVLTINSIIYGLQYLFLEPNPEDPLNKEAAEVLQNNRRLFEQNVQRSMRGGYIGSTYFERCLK
Target sequence (Q13564 whole entry, looked up): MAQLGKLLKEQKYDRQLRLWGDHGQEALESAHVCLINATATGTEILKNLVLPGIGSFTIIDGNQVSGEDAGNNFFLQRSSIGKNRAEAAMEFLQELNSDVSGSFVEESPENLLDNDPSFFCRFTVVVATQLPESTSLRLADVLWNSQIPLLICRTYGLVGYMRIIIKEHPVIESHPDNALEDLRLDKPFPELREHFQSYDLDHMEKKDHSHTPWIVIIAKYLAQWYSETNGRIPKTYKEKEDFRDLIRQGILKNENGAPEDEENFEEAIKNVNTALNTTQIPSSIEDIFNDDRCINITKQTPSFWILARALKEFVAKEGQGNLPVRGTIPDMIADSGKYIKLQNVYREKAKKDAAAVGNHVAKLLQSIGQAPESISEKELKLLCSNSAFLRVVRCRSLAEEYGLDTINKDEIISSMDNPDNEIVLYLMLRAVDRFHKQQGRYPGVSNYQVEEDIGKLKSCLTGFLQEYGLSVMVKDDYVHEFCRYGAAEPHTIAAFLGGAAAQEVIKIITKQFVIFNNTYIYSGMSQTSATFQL
A number is an active result; n = inactive; u = inconclusive; x = not tested or not shown; ! = not active in a repeat. A selection: hits, their analogues and other compounds. The true share with any hit is near 1.9%.

SMILES | GSIS activator | Bfl-1 A1 inh | Vif imaging | dFosB act | Neddylation inh
COc1ccccc1NC(=O)N1CC[C@@H]2[C@H]1c1cc(C#Cc3ccc(F)cc3)ccc1N(C)[C@@H]2CO | n | x | x | x | x
O=C1CCC/C(=N/NC(=O)c2ccc(NS(=O)(=O)c3cccs3)cc2)C1 | n | n | 52 | n | n
CN(C)CCCNCCCNC(=O)c1ccco1 | n | n | 65! | n | n
CC(C)=CCC[C@H](C)C[C@@H]1Cc2[nH]c(=S)[nH]c(=O)c2[C@@H](c2ccc(F)cc2)O1 | 255 | x | x | x | n
COc1ccc(NC(=O)CCn2c(=S)[nH]c3ccccc3c2=O)cc1Cl | n | x | 57 | x | n
CC(C)CC(=O)Nc1nnc(SCC(=O)NC2CCCC2)s1 | 121 | x | n | x | n
CCCC(=O)Nc1ccc2c(c1)C(=O)N(C)C[C@H](OC)[C@H](C)CN(C(=O)c1ccccn1)[C@@H](C)CO2 | n | x | x | x | x
C[C@@H]1CCCCO[C@H](CN(C)S(=O)(=O)c2ccc(Cl)cc2)[C@@H](C)CN([C@@H](C)CO)C(=O)c2cc(NC(=O)NC3CCCCC3)ccc2O1 | n | x | x | x | x
COc1cc(C(=O)Oc2cccc(/C=N/NC(=O)c3cc(C)[nH]n3)c2)cc(OC)c1OC | n | n | n | n | n
COc1ccc2c(c1)oc(=O)c1cc(OC)ccc12 | n | n | n | n | x
CC(C)(C)NC(=O)C(c1ccccc1)n1c(=O)c(-c2ccco2)nc2ccccc21 (stereo unspecified) | n | x | x | x | n
Cc1cc(C)c(NC(=O)CSc2nc3ncc(Br)cc3[nH]2)c(Cl)c1 | n | n | n | 69 | n
Cc1ccc(NC(=O)CSCC(=O)Nc2nnc(C)s2)cc1 | 47 | n | n | n | n
COc1ccc(/C=N/NC(=O)c2[nH]c3ccc(Cl)cc3c2-c2ccccc2)c(C(=O)O)c1OC | n | n | n | n | 41.7
CN(C)c1ccc(/C=C/C(=O)c2ccc(O)cc2)cc1 | n | x | 83 | n | n
S=c1[nH]nc(-c2cccc(Cl)c2)n1/N=C/c1ccc(-c2ccccc2Br)o1 | n | n | n | 42 | n
CC(C)CC#Cc1cnc2c(c1)C(=O)N([C@H](C)CO)C[C@H](C)[C@H](CN(C)C(=O)CC1CC1)O2 | n | x | x | x | x
COc1ccc(CNC(=O)C[C@H]2CC[C@@H]3[C@@H](COc4ccc(NC(=O)C(C)C)cc4C(=O)N3C)O2)cc1 | n | x | x | x | x
CC(C)c1nc2oc3c(=O)[nH]cnc3c2c2c1COC(C)(C)C2 | n | n | n | n | n
Oc1ccc(C[C@H]2CN([C@@H](Cc3ccccc3)CN3CCC[C@@H]3CN3C(=S)NC[C@@H]3Cc3ccccc3)C(=S)N2CC2CCCCC2)cc1 | n | x | n | x | n
COc1ccccc1NC(=O)N(C)C[C@@H]1Oc2ncc(Br)cc2C(=O)N([C@H](C)CO)C[C@H]1C | n | x | x | x | x
CCOc1c(C(N)=O)c(-c2ccccc2)c2c(=O)[nH]c3ccccc3n12 | x | n | 32 | n | x
COC(=O)c1c(NC(=O)CSc2nnc(CNc3ccc(Cl)cc3)o2)sc(C)c1C | x | n | 72 | n | n
O=C(CSc1nccn(-c2ccc(F)c(F)c2)c1=O)NC1CCCC1 | n | x | n | n | n
Oc1ccccc1/C=N/Nc1nccnc1Cl | x | n | n | n | n
SMILES | GSIS activator | Bfl-1 A1 inh | Vif imaging | dFosB act | Neddylation inh
CCn1c(CC(=O)Nc2ccccc2)nnc1SCC(=O)Nc1nnc(C)s1 | n | n | 68 | n | n
Cc1c(P(=S)(c2ccccc2)c2ccccc2)[n+]2ccccc2n1C/C=C/c1ccccc1 | 243 | x | n | x | n
Cc1cn2c(N)c(/C=C3\C=Nc4ccccc43)c(=O)nc2s1 | n | n | n | 19 | n
CO[C@@H]1CN(C)C(=O)c2cc(NS(=O)(=O)c3cn(C)cn3)ccc2OC[C@@H](C)N(C)C[C@@H]1C | n | x | x | x | x
COc1ccc(Nc2nc(N3CCCCC3)nc3ccccc23)c(OC)c1 | n | n | n | n | 40.1
COC(=O)C1=C(C)N(C)C(=NCc2cccc(C(F)(F)F)c2)NC1c1ccc(C(F)(F)F)cc1 (stereo unspecified) | 45 | x | x | x | x
O=C1CCCC2=C1C(c1cccs1)n1nc(SCc3ccccc3F)nc1N2 (stereo unspecified) | x | n | x | n | x
CCC(=O)Nc1cc2c(C)cc(=O)oc2cc1C | x | n | n | n | 49.7
CCSc1nc2c([nH]1)c(=O)n(C)c(=S)n2C | n | x | n | n | n
C[C@@H]1CCCCO[C@@H](CN(C)C(=O)Nc2ccccc2)[C@@H](C)CN([C@@H](C)CO)C(=O)c2cc(NS(=O)(=O)c3ccccc3)ccc2O1 | n | x | x | x | x
CC(C)NC(=O)N(C)C[C@H]1Oc2ccc(NS(=O)(=O)c3cccs3)cc2C(=O)N([C@H](C)CO)C[C@H]1C | n | x | x | x | x
Cc1ccnc(NS(=O)(=O)c2cccs2)c1 | x | n | n | n | n
C[C@@H]1CN([C@H](C)CO)C(=O)c2cc(C#CCN(C)C)cnc2O[C@H]1CN(C)S(=O)(=O)c1cn(C)cn1 | 40 | x | x | x | x
COc1ccc(Nc2nc3ccccc3nc2NS(=O)(=O)c2ccc(NC(C)=O)cc2)cc1 | n | n | n | n | n
O=C(Cn1c(=O)n(Cc2ccccc2)c(=O)c2ccccc21)NCc1ccco1 | x | n | n | n | n
CCOC(=O)C1=C(COC(=O)/C=C/c2ccc(O)c(OC)c2)NC(=O)NC1C (stereo unspecified) | 59 | n | n | n | n
O=C1CCc2cc(S(=O)(=O)N3CCN(c4ccc(F)cc4)CC3)cc3c2N1CC3 | 47 | n | n | n | n
Cc1nc(N)nc2c1CCCC2 | 43 | n | n | n | n
Cc1ccc(Cn2c(=N)c(C(=O)NCc3ccco3)cc3c(=O)n4ccccc4nc32)cc1 | x | n | n | n | 63
CCOC(=O)c1c(NC(=O)CSc2nnc(CNc3ccc(F)cc3)o2)sc(C(C)=O)c1C | n | n | n | n | n
C[C@@H]1CN([C@H](C)CO)C(=O)c2cc(NS(=O)(=O)c3ccccc3)ccc2O[C@@H](C)CCCCO[C@@H]1CN(C)S(=O)(=O)c1ccccc1 | n | x | x | x | x
CCC(=O)N1CC2(C1)CN(Cc1cccc(F)c1)[C@@H](CO)c1c2c2ccc(OC)cc2n1C | n | x | x | x | x
Cc1ccc(S(=O)(=O)N[C@@H]2CC[C@H](CC(=O)NCc3ccccc3F)O[C@H]2CO)cc1 | n | x | x | x | x
N#C[C@H]1[C@H](c2ccccc2-c2ccccc2F)[C@@H](CO)N1C(=O)Cc1ccccc1 | n | x | x | x | x
